This is a sample that favours compounds with a hit; in the whole collection about 21% have one here.
DRD3 antagonist = antagonists of human D3 dopamine receptor; P35462; D3R cells, DiscoveRx beta-arrestin luminescence, antagonist mode; hits give low values; max response, negative = inhibition, %; 360,000 compounds, 2.5% hits; in the data active = max response below about -50%; inconclusive = no clear call, values can overlap the other calls; also: % is scaled to controls: 0 for no effect and ±100 for the full control effect
Target sequence (P35462 whole entry, looked up): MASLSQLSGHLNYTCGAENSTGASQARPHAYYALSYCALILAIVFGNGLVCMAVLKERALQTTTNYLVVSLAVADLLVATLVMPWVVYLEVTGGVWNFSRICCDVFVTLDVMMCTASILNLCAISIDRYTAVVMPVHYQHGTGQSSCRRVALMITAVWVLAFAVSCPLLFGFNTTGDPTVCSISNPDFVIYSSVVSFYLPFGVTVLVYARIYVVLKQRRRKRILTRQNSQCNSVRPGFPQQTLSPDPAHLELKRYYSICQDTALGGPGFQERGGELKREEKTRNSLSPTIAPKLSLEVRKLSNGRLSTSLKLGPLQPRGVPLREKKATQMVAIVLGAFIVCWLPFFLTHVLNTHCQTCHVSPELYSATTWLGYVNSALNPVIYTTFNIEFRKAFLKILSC
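Cells plated overnight at 1500 cells/well, then exposed to library compounds with dopamine controls for 90 minutes at 37 degrees C. DiscoveRx reagent added for 30–60 minutes at room temperature; luminescence read, quantitative HTS format.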
ClpP mod = qHTS Assay for Activators of ClpP; ATP-dependent Clp protease proteolytic subunit (Bacillus subtilis (strain 168)), P80244; purified B. subtilis ClpP, FRET peptide cleavage, 20 min; Potency, µM (top dose mostly 57.5 µM), for inactives: at the top dose activity change, negative = active; 340,000 compounds, 1.9% hits; AID 651965, 2013; active = well fitted falling curve with a large enough effect; inconclusive = small, poorly fitted or top-dose-only effect; inactive = no such curve, though single readings can be large or run the other way; also: potency is read from the fitted curve at half-maximal effect; the source files actives as falling curves though it sought activators and does not explain the sign; nearly all actives have a fitted effect of over 65% in size
Target sequence (P80244 whole entry, looked up): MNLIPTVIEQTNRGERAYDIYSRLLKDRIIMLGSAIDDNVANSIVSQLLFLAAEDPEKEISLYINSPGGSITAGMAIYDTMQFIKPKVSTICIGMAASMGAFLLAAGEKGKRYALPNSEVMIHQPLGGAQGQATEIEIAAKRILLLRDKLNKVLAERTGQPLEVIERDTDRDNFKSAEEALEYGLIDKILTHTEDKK
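Buffer: 100 mM Tris/HCl pH8, 100 mM KCl, 0.05% low protease BSA, 2.5% glycerol, 0.01% Tween-20. ClpP 10 microg/mL final; 20 min RT; delta FRET normalized to ADEP and DMSO controls.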
TDP1 cell noCPT = qHTS for Inhibitors of human tyrosyl-DNA phosphodiesterase 1 (TDP1): qHTS in cells in absence of CPT. DT40 Tdp1-/- hTDP1 cells, no CPT, ATP luminescence, 48 h. 420,000 compounds, 15% hits. Potency, µM (titrated, usually from 46.2 µM), without a hit: at the top dose activity change, negative = growth inhibition, usual class: inhibitors; also: potency is read from the fitted curve at half-maximal effect; % is scaled to controls: 0 for no effect and ±100 for the full control effect; nearly all actives have a fitted effect of over 55% in size
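Luminescent ATP content (CellTiter-Glo) served as the growth readout. Knockout chicken DT40 cells expressing human TDP1 were exposed to compounds without camptothecin for a minimum 48 hr at 37 °C.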
IL-1B inflam inh = inhibitors of inflammasome signaling (IL-1 beta secretion); THP-1 LPS/ATP IL-1B secretion, AlphaLISA, 16 h; hits give low values; activity change, % at 57.5 µM; 360,000 compounds, 4.7% hits; in the data active = activity change below about -50%; inconclusive = mostly about -30% to -49%; also: % is scaled to controls: 0 for no effect and ±100 for the full control effect
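THP-1 cells pretreated 1 hr with compounds (up to 57.5 uM final), then stimulated with LPS (250 ng/mL final) plus ATP (1.25 mM final); secreted IL-1B measured by AlphaLISA after 16 hr, decreased signal indicating inhibition.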
DRD3 agonist = activates the human D3 dopamine receptor | P35462 | 410,000 compounds, 0.58% hits | AID 652048 | D3R DiscoveRx beta-arrestin cells, luminescence, 90 min | max activation, %; in the data active = max activation above about 30%; also: 0% is about no effect
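Agonist-mode cell screen: cells plated at 1500/well and incubated overnight at 37 °C, then exposed to library compounds for 90 min at 37 °C. Detection reagent was added for 30–60 min at room temperature, and luminescence was read.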
TDP1 cell CPT = growth inhibition of DT40 Tdp1-/-;hTDP1 cells with camptothecin (screen for TDP1 inhibitors); chicken DT40 Tdp1-/-;hTDP1 cells + 20 nM CPT, ATP luminescence, 48 h; Potency, µM (series often up to 46.2 µM), without a hit: top-dose activity change, negative = growth inhibition, usual class: inhibitors; 420,000 compounds, 12% hits; also: potency is read from the fitted curve at half-maximal effect; % is scaled to controls: 0 for no effect and ±100 for the full control effect; nearly all actives have a fitted effect of over 55% in size
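Cell growth measured by CellTiter-Glo luminescence after a minimum 48 h, 37 C compound exposure with 20 nM CPT in Tdp1-knockout DT40 cells stably expressing hTDP1, seeded 400/well; qHTS titration format.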
Active calls of the source: *; i = inactive; u = inconclusive; x = no result shown; ! = not confirmed by another sample. Unless noted, calls follow the shape of the dose curve; as a rule, active = well fitted inhibition curve with a large enough effect; inconclusive = small, poorly fitted or top-dose-only effect; inactive = flat fitted curve, though single readings scatter.

SMILES	DRD3 antagonist	ClpP mod	TDP1 cell noCPT	IL-1B inflam inh	DRD3 agonist	TDP1 cell CPT
Cc1c(Cn2ccnc2)c2ccccc2n1CCC(=O)O	x	x	-9%	x	-1	-3%
C[C@]12c3[nH]c4ccccc4c3CCN1C(=O)C(CC(=O)NCCC1=CCCCC1)C[C@@H]2C(=O)N1CCCCC1 (some centres undefined)	-2	-1%	-23%	32	-7	-5%
Cc1cc(C)c(S(=O)(=O)/N=C2\C=C(NS(=O)(=O)c3ccccc3)C(=O)c3ccccc32)c(C)c1	-13	-1%	-18%	30	-7	u
Cc1nc2nncn2c(Nc2ccc(F)cc2)c1C	x	0%	9.2µM*	x	3	16µM*
Cc1cnn(C(=S)NCc2ccco2)c1	-7	4%	u	1	1	18µM*
COc1ccc(CCNC(=O)CCNC(=O)c2ccco2)cc1	0	0%	-8%	13	-12	-10%
Cc1ccc(C(=O)Nc2ccc(N3CCN(C)CC3)cc2)cc1C	-2	0%	-16%	-12	1	-29%
O=C1c2cccc(OCC(=O)N3CCCc4ccccc43)c2CCN1Cc1ccc(Br)cc1	9	-7%	18µM*	-22	3	18µM*
CCC(=O)N1Cc2cc(C(=O)Nc3nccs3)nc(-c3cccc(-c4ccccc4OC)c3)c2[C@H]1CCO	7	-10%	16µM*	u	61*	u
CC[n+]1c(C)cc(C)n1-c1ccccc1	37	x	u	41	2	u
COC(=O)c1cc(=O)n(CCc2ccccc2F)c(=Nc2ccc(F)c(Cl)c2)s1	u	2%	8.2µM*	-101*	-6	15µM*
CNC[C@H](Cc1ccccc1)NC[C@@H](Cc1cccc2ccccc12)NCCc1ccc(C)cc1	28	-6%	15µM*	-106*	-7	18µM*
CC(Oc1ccc2oc3ccccc3c2c1)C(=O)NC12CC3CC(CC(C3)C1)C2 (centres undefined)	0	u	29µM*	-10	-7	16µM*
CCCCCc1ccc(OCCOCCn2c[n+](C)c3ccccc32)c(CCCCC)c1	23	1%	2.1µM*	-94*	-1	2.3µM*
Cc1ccccc1N(C(=O)c1csnn1)C(C(=O)NC1CCCC1)c1ccncc1 (centres undefined)	8	-4%	5%	28	2	6%
COc1ccc(C(=O)c2cn(Cc3cccc(C)c3)c3cc4c(cc3c2=O)OCCO4)cc1OC	x	-1%	21µM*	x	2	u
NC(=S)N=Nc1c(O)[nH]c2c(Cl)cc(Cl)cc12	-20	x	4.6µM*	u	-12	16µM*
NS(=O)(=O)c1ccc(NC(=O)COC(=O)COc2ccc3ccccc3c2)cc1	-20	-2%	0%	-13	1	4%
Cc1cc(C)c2c(CN3CCN(C)CC3)cc(=O)oc2c1	-10	-5%	-7%	-4	-3	-10%
CCOc1ccc(CNC(=O)Cn2c(=O)c3cccn3c3cccnc32)cc1	x	-13%	-26%	x	14	-12%
O=C(OCC(=O)N1CCC(c2ccccc2)=N1)c1ccc(Cl)s1	-11	-7%	-15%	-11	2	0%
O=C1c2ccccc2-c2cccc(C(=O)N3CCCCC3)c21	-13	x	-9%	-19	-3	-6%
NC(=O)[C@H]1CC2(CC(c3cccc(NC(=O)COc4ccc(Cl)cc4)c3)=NO2)CN1C(=O)Cc1ccc([N+](=O)[O-])cc1 (some centres undefined)	0	-6%	16µM*	u	-3	13µM*
C/C(=N\NC(=S)Nc1c(C)cccc1C)c1ccc(OC(F)F)cc1	-26	x	9.2µM*	-13	-6	10µM*
CCSc1ncc(Cl)c(C(=O)Nc2ccc(S(=O)(=O)Nc3nccc(C)n3)cc2)n1	x	1%	u	x	-14	-28%
SMILES	DRD3 antagonist	ClpP mod	TDP1 cell noCPT	IL-1B inflam inh	DRD3 agonist	TDP1 cell CPT
COc1ccc(-c2cc(C(=O)N/N=C/c3ccc(OC)c(COCC(F)(F)C(F)F)c3)c3ccccc3n2)c(OC)c1	-17	u	5.8µM*	-9	-12	5.8µM*
O=C(c1ccc2snnc2c1)N1CCN(c2ccccn2)CC1	-4	-2%	-9%	-85*	0	-4%
C=CCC(=O)NC1CCCc2c1cnn2-c1cc(F)cc(F)c1 (centres undefined)	2	x	-6%	12	1	-17%
COc1ccc(/C(C)=N/Nc2nc3ccccc3n3cnnc23)cc1OC	15	-1%	21µM*	-5	-10	u
Cc1cc(=O)n(Cc2cccc(Br)c2)c2c1c(C)nn2-c1ccccc1	x	-7%	-9%	x	-2	-22%
O=C(NCc1ccc(Cl)cc1)C1CCN(S(=O)(=O)c2ccc3c(c2)CCCN3C(=O)C2CCC2)CC1	x	0%	21µM*	x	0	16µM*
CCOC(=O)C[C@H]1c2ccccc2S(=O)(=O)N1c1ccccc1	-13	0%	u	33	9	u
O=C(C1CCCN(Cc2ccc(Br)cc2)C1)N1CCCCC1 (centres undefined)	-4	-1%	u	5	-17	-12%
COc1cccc(C(NC(C)=O)c2nc(-c3ccccc3C)cs2)c1 (centres undefined)	10	1%	u	21	7	-10%
COc1ccccc1CN1C(=O)CN(C2CCCCCC2)C(=O)C1c1ccc(F)cc1 (centres undefined)	-5	1%	18µM*	-21	8	21µM*
COc1ccc(/C=N/OCC(=O)Nc2nc3ccccc3s2)cc1OC	12	1%	u	-50*	8	u
CC(CN1CCOCC1)OC(=O)c1ccccc1Cl (centres undefined)	7	-13%	0%	-18	2	13%
C=CC[C@@H](CC(=O)N(CCO)Cc1ccccc1)C(=O)N[C@H](COC(=O)[C@@H](CC=C)Cc1ccc(F)cc1)c1ccccc1	-17	1%	13µM*	u	-1	15µM*
Cc1ccc(OCC(=O)c2cc(C)n(C)c2C)c([N+](=O)[O-])n1	14	3%	-15%	14	-1	-9%
CCOC(=O)c1c(CN2CCCCC2)oc2ccc(OC)cc12	u	-12%	23µM*!	13	-21	u

Bioassay records from PubChem.
